Measurements as given in PubChem BioAssay (Tox21).
Records with an inconclusive call do not appear. The source made the active and inactive calls. Unless noted, the call rests on the fitted dose curve; in most records, active means well fitted curve in the direction sought with a large enough effect in the repeat runs; inconclusive means weak or mixed curves; inactive means no such curve, though single readings can be large; an effect the other way counts as inactive or inconclusive.

How the values were obtained:
[1] = qHTS assay to identify small molecule antagonists of the sonic hedgehog signaling (Shh) pathway (AID 1259369; calls by dose curve; further: nearly all actives have a fitted effect of over 45% in size)
Outline: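 For antagonist detection, the reporter line received test compounds together with conditioned medium, incubated 24hr at 37 C, 5% CO2, then luminescence was recorded following 30min room-temperature luciferase reagent incubation.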

[2] = target: Estrogen receptor beta (Homo sapiens) (UniProt Q92731); assay: qHTS assay to identify small molecule agonists of the estrogen receptor beta (ER-beta) signaling pathway (AID 1259377; active means well fitted activation curve with a large enough effect in the signal ratio in the repeat runs, not every such curve was filed as active; the % refers to the signal ratio)
Outline: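 Ratiometric beta-lactamase FRET read-out came after 2 h substrate loading at room temperature. It followed 16 h compound treatment at 37C of GripTite HEK293T cells carrying a UAS-bla reporter, plated in 2% charcoal-stripped FBS medium.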

[3] = target: Estrogen receptor beta (Homo sapiens) (UniProt Q92731); assay: qHTS assay to identify small molecule antagonists of the estrogen receptor beta (ER-beta) signaling pathway (AID 1259378; active means well fitted inhibition curve with a large enough effect in the signal ratio in the repeat runs, not every such curve was filed as active; the % refers to the signal ratio)
Outline: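 ER-beta-UAS-bla HEK293T cells in 2% charcoal-stripped FBS medium treated with compound plus 1nM final 17-beta-estradiol for 16 hr at 37C. Beta-lactamase reporter read by FRET substrate fluorescence after 2 hours at room temperature.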

[4] = qHTS assay to identify small molecule agonists of the androgen receptor (AR) signaling pathway in the presence of an antagonist - cell viability counter screen (AID 1259379);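 further: MDA-kb2 human breast cancer cells carrying an MMTV luciferase reporter; series mostly up to about 92 µM; nearly all actives have a fitted effect of over 25% in size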
Outline: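 Seed MDA-kb2 at 3,000 cells/well; incubate 5 hr, 37C, 0% CO2. Add nilutamide to 3.0uM final, then pin compounds at 15 concentrations. Incubate 16 hr. Add CellTiter-Fluor at 15 hr, read fluorescence after 1 hr.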

[5] = qHTS assay to identify small molecule antagonists of the estrogen receptor beta (ER-beta) signaling pathway - cell viability counter screen (AID 1259382); further: series mostly up to about 92 µM; nearly all actives have a fitted effect of over 55% in size
Outline: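 In this multiplexed counter screen, cells were seeded at 2,000 per well in medium with 2% charcoal-stripped FBS and incubated 6 hr before compound and 1nM final E2 were added. Sixteen hours later, ATP-based luminescence reported viability.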

[6] = target: Estrogen receptor (Homo sapiens) (UniProt P03372); assay: qHTS assay to identify small molecule agonists of the estrogen receptor alpha (ER-alpha) signaling pathway in the presence of an antagonist (AID 1259383; calls by dose curve; further: top concentration of the series differs between compounds; nearly all actives have a fitted effect of over 15% in size)
Outline: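 Stably transfected VM7Luc4E2 reporter cells, kept 5 days in charcoal-stripped serum, received ICI-182,780 at 10.0nM final before compound addition. Following 22hr incubation at 37C and 5% CO2, luciferase signal was read by luminescence.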

[7] = qHTS assay to identify small molecule agonists or antagonists of the thyroid stimulating hormone receptor (TSHR) signaling pathway - wild type cell line counter screen (AID 1259384; calls by dose curve)
Outline: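 Wild-type Hek293 cells, 800/well, 18 h at 37C, then compound with Ro20-1724 for 30 min RT. cAMP by HTRF (cAMP-d2/anti-cAMP cryptate), 1 h RT, fluorescence read. 15 concentrations, triplicates.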

[8] = target: Thyrotropin receptor (Homo sapiens) (UniProt P16473); assay: qHTS assay to identify small molecule antagonists of the thyroid stimulating hormone receptor (TSHR) signaling pathway (AID 1259385; calls by dose curve; further: nearly all actives have a fitted effect of over 20% in size)
Outline: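 TSHR-HEK293 cells (800/well) plated 18 h, then compounds with Ro20-1724 and TSH at 1.5 ng/mL final, 30 min at room temperature. cAMP quantified by HTRF (cAMP-d2/anti-cAMP-cryptate, 1 h); 15 concentrations in triplicate.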

[9] = qHTS assay to identify small molecule agonists of the estrogen receptor alpha (ER-alpha) signaling pathway in the presence of an antagonist - cell viability counter screen (AID 1259386);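 further: series mostly up to about 92 µM; cells exposed to compounds for 22 h at 37 °C before the viability read; nearly all actives have a fitted effect of over 30% in size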
Outline: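 Viability counter screen using VM7Luc4E2 (full-length ER-alpha, four ERE-luciferase). The cells were treated with compounds alongside ICI-182,780 10.0nM for 22hr, and live-cell protease fluorescence was quantified with CellTiter-Fluor.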

[10] = target: Progesterone receptor (Homo sapiens) (UniProt P06401); assay: qHTS assay to identify small molecule agonists of the progesterone receptor (PR) signaling pathway (AID 1346784; calls by dose curve; further: nearly all actives have a fitted effect of over 30% in size)
Outline: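 Agonist qHTS: compounds pinned onto 3,000 PR-UAS-bla HEK 293T cells per well in charcoal-stripped serum medium, 16hr at 37C, then beta-lactamase activity measured by LiveBLAzer FRET fluorescence after 2 hours at room temperature.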

[11] = qHTS assay to identify small molecule antagonists of the progesterone receptor (PR) signaling pathway - cell viability counter screen (AID 1346798); further: series mostly up to about 92 µM; nearly all actives have a fitted effect of over 50% in size
Outline: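 Cytotoxicity read as CellTiter-Glo luminescence (30 min, room temperature) in the same wells as the beta-lactamase readout. HEK293T PR-UAS-bla cells in charcoal-stripped 2% FBS received compound and R5020, then 16 h at 37C, 5% CO2.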

[12] = qHTS assay to identify small molecule agonists of the progesterone receptor (PR) signaling pathway - cell viability counter screen (AID 1346799; calls by dose curve; further: nearly all actives have a fitted effect of over 45% in size)
Outline: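 Cytotoxicity measured by CellTiter-Glo luminescence (30 min, RT) in the same wells as the PR beta-lactamase agonist read. Those HEK293T cells had 16 h compound treatment at 37 C in 2% charcoal-stripped FBS medium.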

[13] = qHTS assay to identify small molecule antagonists of the TGF-beta/Smad signaling pathway - cell viability counter screen (AID 1346824); further: nearly all actives have a fitted effect of over 50% in size
Outline: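 SBE-bla HEK 293T cells, incubated overnight, then compound plus 0.25 ng/mL TGF-beta1 (stock added) for 5 hr at 37 C. Viability was read in the same wells by CellTiter-Glo luminescence after 30 min at room temperature.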

[14] = qHTS assay to identify small molecule agonists of the TGF-beta/Smad signaling pathway - cell viability counter screen (AID 1346829); further: top concentration of the series differs between compounds; nearly all actives have a fitted effect of over 45% in size
Outline: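 In parallel with the Smad reporter read, viability of HEK 293T cells stably carrying SBE-bla is quantified by ATP luminescence following 5 hr compound treatment.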

[15] = qHTS assay to identify small molecule agonists of the TGF-beta/Smad signaling pathway (AID 1346859; active means well fitted activation curve with a large enough effect in the signal ratio in the repeat runs, not every such curve was filed as active; the % refers to the signal ratio; further: series mostly up to about 77 µM)
Outline: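 Fluorescence (ex 405 nm; em 460 and 530 nm) was read 2 h after LiveBLAzer FRET substrate at RT. The preceding compound treatment of overnight-plated SBE-bla HEK293T cells lasted 5 h at 37 C.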

[16] = target: Thyrotropin-releasing hormone receptor (Homo sapiens) (UniProt P34981); assay: qHTS assay to identify small molecule antagonists of the thyrotropin-releasing hormone receptor (TRHR) signaling pathway (AID 1346877; active means well fitted inhibition curve with a large enough effect in the repeat runs, not every such curve was filed as active; further: series mostly up to about 51 µM)
Outline: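 Following an 18 h incubation at 37 °C and a 2 h calcium dye load, TRHR-HEK293 cells were exposed to compound (5 min, room temperature) and challenged with TRH, 1 nM final.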

[17] = target: Thyrotropin-releasing hormone receptor (Homo sapiens) (UniProt P34981); assay: qHTS assay to identify small molecule agonists of the thyrotropin-releasing hormone receptor (TRHR) signaling pathway (AID 1346891; calls by dose curve; further: series mostly up to about 58 µM)
Outline: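 Agonist-mode intracellular calcium readout: kinetic fluorescence over 3 min at 1 s intervals after compound addition to TRHR-HEK293 cells (18 h seeded, 2 h dye-loaded at 37 C). Fifteen concentrations, triplicates.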

[18] = qHTS assay to identify small molecule agonists of the estrogen receptor beta (ER-beta) signaling pathway - cell viability counter screen (AID 1259380); further: nearly all actives have a fitted effect of over 30% in size
Outline: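 CellTiter-Glo read, 30 min RT, same wells as bla assay; cells ER-beta-UAS-bla HEK293T; 16 hr compound, 37C; medium 2% charcoal-stripped FBS.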

[19] = target: Progesterone receptor (Homo sapiens) (UniProt P06401); assay: qHTS assay to identify small molecule antagonists of the progesterone receptor (PR) signaling pathway (AID 1346795; active means well fitted inhibition curve with a large enough effect in the signal ratio in the repeat runs, not every such curve was filed as active; the % refers to the signal ratio)
Outline: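 Antagonist mode with agonist R5020 at 1 nM final and 16 hr incubation at 37C. Reporter was beta-lactamase driven by UAS in HEK293T (PR-UAS-bla), 2% charcoal-stripped serum; signal from LiveBLAzer FRET substrate, 2 hr at room temperature.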

Measured: Potency

Chain of Estrogen receptor beta (Homo sapiens) (Q92731 whole entry, looked up): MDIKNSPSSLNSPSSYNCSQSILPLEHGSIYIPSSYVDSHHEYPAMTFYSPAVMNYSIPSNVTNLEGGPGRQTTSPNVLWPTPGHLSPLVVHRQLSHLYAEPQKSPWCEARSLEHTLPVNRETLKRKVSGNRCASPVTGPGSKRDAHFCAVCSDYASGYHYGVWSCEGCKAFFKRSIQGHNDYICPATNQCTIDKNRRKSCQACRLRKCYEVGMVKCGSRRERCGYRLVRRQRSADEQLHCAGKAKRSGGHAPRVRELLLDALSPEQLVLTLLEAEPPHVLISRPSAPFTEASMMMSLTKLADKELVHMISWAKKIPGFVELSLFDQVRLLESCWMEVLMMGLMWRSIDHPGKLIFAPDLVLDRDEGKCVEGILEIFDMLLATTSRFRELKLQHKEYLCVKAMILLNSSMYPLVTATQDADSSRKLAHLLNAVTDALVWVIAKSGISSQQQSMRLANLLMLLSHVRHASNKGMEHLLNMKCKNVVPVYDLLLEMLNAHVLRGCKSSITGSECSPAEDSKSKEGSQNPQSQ
Chain of Thyrotropin-releasing hormone receptor (Homo sapiens) (P34981 whole entry, looked up): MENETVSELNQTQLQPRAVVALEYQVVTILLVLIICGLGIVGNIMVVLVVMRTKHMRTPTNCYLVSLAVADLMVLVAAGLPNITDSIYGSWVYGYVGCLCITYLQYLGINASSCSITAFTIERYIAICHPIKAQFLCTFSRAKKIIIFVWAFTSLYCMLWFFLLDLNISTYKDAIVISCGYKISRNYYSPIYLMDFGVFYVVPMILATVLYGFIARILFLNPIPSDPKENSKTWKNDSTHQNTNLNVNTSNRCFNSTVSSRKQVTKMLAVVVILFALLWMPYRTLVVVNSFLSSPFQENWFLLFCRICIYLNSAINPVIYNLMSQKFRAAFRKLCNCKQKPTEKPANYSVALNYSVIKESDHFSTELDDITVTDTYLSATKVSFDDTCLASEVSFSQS
Chain of Thyrotropin receptor (Homo sapiens) (P16473 whole entry, looked up): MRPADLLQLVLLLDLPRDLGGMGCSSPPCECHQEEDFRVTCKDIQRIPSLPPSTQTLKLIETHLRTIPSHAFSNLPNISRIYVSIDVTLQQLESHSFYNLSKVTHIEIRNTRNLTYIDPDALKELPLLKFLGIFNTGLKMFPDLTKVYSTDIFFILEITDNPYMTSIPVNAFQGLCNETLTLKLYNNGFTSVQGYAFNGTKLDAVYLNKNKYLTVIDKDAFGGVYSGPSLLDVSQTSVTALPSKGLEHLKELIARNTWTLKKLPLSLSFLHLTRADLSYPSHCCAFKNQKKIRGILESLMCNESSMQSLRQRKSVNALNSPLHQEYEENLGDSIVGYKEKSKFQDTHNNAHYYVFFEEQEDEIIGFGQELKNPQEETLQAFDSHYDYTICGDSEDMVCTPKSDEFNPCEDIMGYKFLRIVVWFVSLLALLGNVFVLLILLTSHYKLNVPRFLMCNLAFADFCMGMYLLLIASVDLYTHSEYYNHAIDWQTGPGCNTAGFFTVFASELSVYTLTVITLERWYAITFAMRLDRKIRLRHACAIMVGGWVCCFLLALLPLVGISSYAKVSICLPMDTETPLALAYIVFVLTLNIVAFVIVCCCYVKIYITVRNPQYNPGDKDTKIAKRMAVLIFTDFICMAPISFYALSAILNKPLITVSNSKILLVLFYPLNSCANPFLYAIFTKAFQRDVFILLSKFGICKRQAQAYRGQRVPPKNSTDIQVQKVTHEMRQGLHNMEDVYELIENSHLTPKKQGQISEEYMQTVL
Chain of Progesterone receptor (Homo sapiens) (P06401 whole entry, looked up): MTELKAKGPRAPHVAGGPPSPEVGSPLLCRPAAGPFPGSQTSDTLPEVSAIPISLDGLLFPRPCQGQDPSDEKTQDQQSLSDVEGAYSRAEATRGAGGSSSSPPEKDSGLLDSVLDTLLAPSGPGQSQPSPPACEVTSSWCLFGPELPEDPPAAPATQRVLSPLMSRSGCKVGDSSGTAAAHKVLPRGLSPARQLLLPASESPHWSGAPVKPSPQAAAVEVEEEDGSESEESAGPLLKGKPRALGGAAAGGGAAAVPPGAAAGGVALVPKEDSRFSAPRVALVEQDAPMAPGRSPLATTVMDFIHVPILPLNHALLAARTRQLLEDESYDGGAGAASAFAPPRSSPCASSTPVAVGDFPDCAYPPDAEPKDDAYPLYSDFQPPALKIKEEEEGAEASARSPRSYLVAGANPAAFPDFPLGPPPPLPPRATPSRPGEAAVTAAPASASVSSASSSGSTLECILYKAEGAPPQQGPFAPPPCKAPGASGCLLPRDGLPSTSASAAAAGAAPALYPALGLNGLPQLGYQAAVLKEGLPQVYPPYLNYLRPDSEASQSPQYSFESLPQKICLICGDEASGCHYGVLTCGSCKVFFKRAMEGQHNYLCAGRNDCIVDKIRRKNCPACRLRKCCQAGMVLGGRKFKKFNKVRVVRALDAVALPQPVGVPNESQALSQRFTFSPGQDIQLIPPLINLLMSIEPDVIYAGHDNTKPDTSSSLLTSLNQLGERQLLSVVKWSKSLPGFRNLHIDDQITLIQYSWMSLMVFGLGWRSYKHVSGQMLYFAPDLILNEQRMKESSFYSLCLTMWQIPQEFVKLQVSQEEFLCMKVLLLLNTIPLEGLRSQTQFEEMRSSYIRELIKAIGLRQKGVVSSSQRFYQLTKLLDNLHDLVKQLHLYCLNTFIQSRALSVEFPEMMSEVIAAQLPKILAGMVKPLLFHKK
Chain of Estrogen receptor (Homo sapiens) (P03372 whole entry, looked up): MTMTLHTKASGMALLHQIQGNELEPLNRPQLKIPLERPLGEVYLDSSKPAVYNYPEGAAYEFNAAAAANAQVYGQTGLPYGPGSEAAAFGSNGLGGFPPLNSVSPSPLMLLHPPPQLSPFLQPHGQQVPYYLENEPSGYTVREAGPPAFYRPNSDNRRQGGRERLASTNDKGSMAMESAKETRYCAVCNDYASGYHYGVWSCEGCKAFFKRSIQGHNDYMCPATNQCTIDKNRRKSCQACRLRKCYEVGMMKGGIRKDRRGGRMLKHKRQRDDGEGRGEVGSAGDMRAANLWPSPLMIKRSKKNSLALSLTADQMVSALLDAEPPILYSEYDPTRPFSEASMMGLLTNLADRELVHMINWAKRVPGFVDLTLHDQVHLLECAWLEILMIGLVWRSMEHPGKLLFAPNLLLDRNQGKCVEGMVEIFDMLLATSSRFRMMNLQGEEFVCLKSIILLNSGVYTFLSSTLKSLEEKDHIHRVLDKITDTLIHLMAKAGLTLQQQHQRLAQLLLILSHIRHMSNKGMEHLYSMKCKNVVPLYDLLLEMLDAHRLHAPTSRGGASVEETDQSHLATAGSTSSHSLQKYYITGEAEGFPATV

CC1=CC(=O)CC(C)(C)C1=O
not listed: [18] | [19]
inactive: all other assays above

CC(C)=CCC[C@](C)(O)[C@@H]1CC=C(C)CC1
not listed: [6] | [11] | [16] | [17] | [19]
inactive: all other assays above

C=O
not listed: [5] | [6]
inactive: all other assays above

CC(C)CC(=O)OCc1ccccc1
not listed: [5] | [6] | [7] | [8] | [9] | [19]
inactive: all other assays above

COC(=O)c1ccc(OC)cc1
not listed: [6] | [10] | [11] | [19]
inactive: all other assays above

CCCCNCCCC
not listed: [6] | [18] | [19]
inactive: all other assays above

CCc1nnc(NS(=O)(=O)c2ccc(N)cc2)s1
not listed: [6] | [11] | [12] | [16] | [17]
inactive: all other assays above
